The list is not random: actives were taken first. Their share in the collection is about 19%.
HT1080-NT tox: kills 2HG-producing HT-1080-NT fibrosarcoma cells. HT-1080-NT fibrosarcoma viability, CellTiter-Glo ATP luminescence, 48 h. 360,000 tested, 1.6% active. Potency, µM (top dose mostly 46.1 µM), for the others: top-dose activity, negative = less viability, usual class: cytotoxic;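 note: NT is the 2HG producing partner of a matched IDH1 knockdown line; potency is the fitted concentration of half-maximal effect; 0% = DMSO-treated cells and -100% = media-only wells without cells; nearly all actives have a fitted effect of over 55% in size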
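Toxicity toward the 2HG-producing NT line was scored as %Activity, normalised to DMSO and no-cell wells, from CellTiter-Glo luminescence after 48 hours' treatment.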
IL-1B inflam inh: inflammasome signaling inhibition, IL-1 beta readout; THP-1 LPS/ATP IL-1B secretion, AlphaLISA, 16 h; hits give low values; 360,000 tested, 4.7% active; activity change, % at 57.5 µM; in the data active = activity change below about -50%; inconclusive = mostly about -30% to -49%
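Secreted IL-1B measured by AlphaLISA bead assay after 16 h compound exposure of THP-1 cells; compounds (final up to 57.5 uM) added 1 h before LPS (250 ng/mL) and ATP (1.25 mM) stimulation; lower signal means less secretion.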
TDP1 cell CPT: DT40-hTDP1 cell growth loss with CPT. chicken DT40 Tdp1-/-;hTDP1 cells + 20 nM CPT, ATP luminescence, 48 h. Potency, µM (top dose mostly 46.2 µM), for the others: at the highest dose activity change, negative = growth inhibition, usual class: inhibitors. 420,000 tested, 12% active; note: potency is the fitted concentration of half-maximal effect; nearly all actives have a fitted effect of over 55% in size
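Chicken DT40 Tdp1-/- cells stably complemented with human TDP1 were seeded at 400 cells/well in medium containing 20 nM camptothecin, exposed to pin-transferred compounds, and grown at 37 °C for at least 48 hr. Viability was read as ATP luminescence.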
ELG1 DNA repair: ELG1-dependent DNA repair inhibition; HEK293T ELG1-luciferase reporter, luminescence, 16 h; DNA damage induced by 5-fluorouridine; Potency, µM (titrated, usually from 46.1 µM), for the others: top-dose activity change, negative = inhibition, actives largely listed as inhibitors; 330,000 tested, 2.3% active; AID 504467; note: potency is the fitted concentration of half-maximal effect; nearly all actives have a fitted effect of over 55% in size
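Cells (2,000 per well) received 5-fluorouridine plus test compound or DMSO and were incubated 16 hr at 37 °C, 5% CO2. Luciferase activity was read by luminescence 30 min after ONE-Glo addition; signal suppression marked inhibition of damage-induced ELG1 function.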
TDP1 cell noCPT: qHTS for Inhibitors of human tyrosyl-DNA phosphodiesterase 1 (TDP1): qHTS in cells in absence of CPT; DT40 Tdp1-/- hTDP1 cells, no CPT, ATP luminescence, 48 h; Potency, µM (highest dose often 46.2 µM), without a hit: top-dose activity change, negative = growth inhibition, usual class: inhibitors; 420,000 tested, 15% active; AID 686978, 2013; note: potency is the fitted concentration of half-maximal effect; nearly all actives have a fitted effect of over 55% in size
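Camptothecin absent (DMSO only). Human TDP1-complemented DT40 knockout cells, 400 cells/well, 37 °C for minimum 48 hr; ATP measured via CellTiter-Glo, 30 min dark incubation, luminescence.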
HT1080 IDH1KD tx: HT-1080 IDH1 knockdown cell toxicity (counter line). Potency, µM (top dose mostly 46.1 µM), without a hit: at the highest dose activity, negative = toxicity, most hits filed as cytotoxic. HT-1080 IDH1 knockdown viability, ATP luminescence, 48 h. 360,000 tested, 2% active;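 note: potency is the fitted concentration of half-maximal effect; 0% = DMSO wells and -100% = cell-free medium wells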
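Luminescent ATP read-out (CellTiter-Glo, 10 min at room temperature) after 48 h compound exposure at 37 °C gave viability of IDH1-knockdown HT-1080 cells. Activity was normalised to DMSO and cell-free wells, then fitted as concentration-response curves.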
* hit, by the source's call; u = inconclusive; x = not tested or not shown; ! = not active in a repeat. Unless noted, calls come from the whole dose curve; as a rule, active = well fitted curve in the direction sought with a large enough effect; inconclusive = small, poorly fitted or top-dose-only effect, or another doubt; inactive = no such curve, though single readings can be large; an effect the other way counts as inactive or inconclusive. Unless noted, % is set by controls: 0 for no effect and ±100 for the full control effect.

SMILES | HT1080-NT tox | IL-1B inflam inh | TDP1 cell CPT | ELG1 DNA repair | TDP1 cell noCPT | HT1080 IDH1KD tx
CC1=NNC(=O)C1CCC(=O)N/N=C/C(Br)=C/c1ccccc1 (centres undefined) | 2% | 17 | 2.9µM* | 13% | 2.1µM* | 2%
Cc1ccc(CNC(=O)Cn2c(=O)n(-c3ccc(C)c(F)c3)c(=O)c3sc4ccccc4c32)cc1 | x | x | 3% | x | -9% | x
Cn1cc(C=O)c2cc(F)ccc21 | -1% | 16 | -1% | -10% | 0% | 2%
CCNc1nc(Oc2ccc(C#N)cc2)cc(C(F)(F)F)n1 | -14% | -57* | -4% | -18% | u | -11%
COC(=O)c1ccc(NC(=O)c2sc3nc(-c4ccccc4)cn3c2C)cc1 | -1% | -23 | 6.5µM* | u | 2.6µM* | -2%
Cn1c(=O)c2c(SCC(=O)Nc3nccs3)nc(C3CC3)nc2n(C)c1=O | 24% | -8 | 23µM* | -1% | 18µM* | 18%
CC(=O)c1ccc(Nc2nc(C(N)COCc3ccccc3)cs2)cc1 (centres undefined) | -1% | -23 | 23µM* | x | u | -9%
COc1ccc(/C=C/C(O)=C2/C(=O)NC3(C)CC2c2ccccc2O3)c(OC)c1OC (centres undefined) | u | -20 | 8.2µM* | -12% | 7.3µM* | u
O=C(Nc1ccc(-c2cn3c(n2)SCC3)cc1)c1ccc2ccccc2n1 | -9% | -18 | 16µM* | u | u | -11%
CC1CC(C)(C)CC2(C1)NC(=O)N(CC(=O)Nc1ccc3c(c1)OCO3)C2=O (centres undefined) | 5% | -1 | 4% | x | -11% | 1%
c1ccc(-c2csc3ncnc(NCC4COc5ccccc5O4)c23)cc1 (centres undefined) | -18% | -4 | 0.73µM* | u | 0.92µM* | -24%
COc1ccc(-c2cn3c(C)c(C(=O)Nc4cccc(NC(C)=O)c4)sc3n2)cc1 | 6% | 7 | u | 14% | 3% | 12%
CCN(CC)c1ccc(C(=O)N2CCc3c([nH]c4ccccc34)C2c2ccc(F)cc2)cc1 (centres undefined) | x | x | 2.9µM* | x | u | x
Nc1cc(C(=O)O)c(Oc2ccc(Cl)cc2Cl)cc1C(=O)O | 18% | 5 | 6% | 4% | -6% | 12%
CCOc1ccc(NC(=S)NC(=O)/C=C/c2ccc(OC)c(OC)c2)c([N+](=O)[O-])c1 | -3% | -14 | u | u | u | -7%
CCCCN(CC)CCCNC(=S)Nc1ccc2nc3n(c(=O)c2c1)CCCCC3 | -1% | -1 | -3% | 4% | -5% | u
CCOCCCNC(=O)c1cc(=O)n(Cc2cccc(C)c2)c2ccccc12 | -5% | 21 | u | 16µM* | 21µM* | -18%
COC(=O)c1ccc(C(NC(=O)OCc2ccccc2)/C(C)=C/[C@@H](C)C(=O)NCc2ccc(-c3ccccc3)cc2)cc1 (some centres undefined) | 5% | -1 | u | u | u | -4%
COc1ccc(S(=O)(=O)Nc2cccc3c2O[C@H](CN(C)Cc2ccc(Oc4ccccc4)cc2)[C@@H](C)CN([C@H](C)CO)C3=O)cc1 | -11% | -29 | 16µM* | 1% | 21µM* | -25%
C=CCN(c1ccc(C(=O)Nc2ccc3c(c2)OCO3)cc1)S(C)(=O)=O | 24% | 15 | 17% | 13µM* | -9% | 10%
C/C(=N\NC(=O)c1nnn(-c2nonc2N)c1-c1ccccc1)c1cccnc1 | 16% | 24 | -5% | -1% | 18% | 20%
O=C(c1cc(S(=O)(=O)N2CCOCC2)ccc1F)N1CCc2ccccc21 | -1% | 10 | u | u | u | -10%
O=C(NCC1CCCO1)c1ccc(C(=O)NCC2CCCO2)cc1 (centres undefined) | 16% | 15 | 4% | 15% | -12% | 11%
CCC(C)(C)NC(=O)C1CCN(c2nc(OC)nc(OC)n2)CC1 | -2% | 12 | -4% | 6% | -4% | 0%
Nc1n[nH]c(N)c1N=Nc1ccc(Cl)cc1Cl | -17% | -57* | 1% | u | 14% | u
SMILES | HT1080-NT tox | IL-1B inflam inh | TDP1 cell CPT | ELG1 DNA repair | TDP1 cell noCPT | HT1080 IDH1KD tx
CC1(C)CC(=O)C=C(NC2CCCC(O)C2)C1 (centres undefined) | 11% | 30 | -3% | 14% | -2% | 6%
O=C1CCc2cc(S(=O)(=O)NC(Cc3ccccc3)C(=O)N3CCN(c4ccccn4)CC3)ccc2N1 (centres undefined) | 0% | -12 | -20% | 17% | -8% | -5%
Cc1ccc2oc(=O)c(/C=C(\O)c3sc(C)nc3C)nc2c1 | 2% | 24 | u | -13% | 23µM* | 0%
CC(=O)c1ccc(S(=O)(=O)Nc2cccc(-c3ccc(N4CCOCC4)nn3)c2)cc1 | u | -25 | u | u | u | -26%
O=C(CCCOC(=O)c1ccc(O)cc1O)c1ccc(Br)cc1 | -7% | 3 | u | -11% | 23µM* | 0%
CC(=O)/C(N=Nc1cc(C)ccc1O)=C(\C)O | 0% | -14 | 2% | 0% | -23% | -7%
O=c1[nH]c(COc2ccccc2)nc2ccccc12 | -10% | -18 | 21µM* | u | u | -25%
COc1cccc(CNCCc2c[nH]c3ccccc23)c1OCc1ccc(F)cc1 | 21µM* | -62* | 18µM* | -18% | 15µM* | u
Cc1cccc(-c2nc3scc(CCNC(=O)c4ccccc4Cl)n3n2)c1 | x | x | u | x | 21µM* | x

Screening data deposited in PubChem by National Center for Advancing Translational Sciences (NCATS).
